Data: PubChem BioAssay AID1159580 (chemical genetic matrix, 2015)
“And” between values parts separate entries of the source, which are not always exact repeats. Identical values can stand only once. About 2,000 (36%) of roughly 5,500 compounds were called active. Another 18% or so got no clear call; they are omitted. No stated cut-off is given here; in the data, active means normalized growth mostly below about 0.91 (no sharp cut-off); inconclusive means no clear call, values can overlap the other calls; inactive means mostly above about 0.92. The list shows a part of the results.

Assay: chemical genetic growth profiling, strain panel (AID 1159580);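 further: tested at 20 µM; growth read once vehicle control cultures reached saturation at 30 °C; 1 = growth at the plate median or of vehicle wells; lower values mean less growth of the strain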
Conditions: S. cerevisiae deletion strains, growth OD

Measured: normalized growth

NCCCN
inactive: locus YAL021C, strain ccr4, hits give low values 1.02 | locus YAL026C, strain drs2, hits give low values 0.984 | locus YAL030W, strain snc1, hits give low values 0.989 | locus YBL061C, strain skt5, hits give low values 0.989 | locus YBR009C, strain hhf1, hits give low values 0.988 | locus YBR021W, strain FUR4, hits give low values 0.996 | locus YBR023C, strain chs3, hits give low values 0.982 | locus YBR171W, strain sec66, hits give low values 0.957 | locus YBR229C, strain ROT2, hits give low values 0.99 | locus YBR231C, strain swc5, hits give low values 0.984 | locus YBR279W, strain paf1, hits give low values 1 | locus YCL011C, strain gbp2, hits give low values 0.973 | locus YCL016C, strain dcc1, hits give low values 1 | locus YCL029C, strain bik1, hits give low values 0.984 | locus YCL061C, strain MRC1, hits give low values 1.01 | locus YCL069W, strain vba3, hits give low values 0.973 | locus YCR088W, strain abp1, hits give low values 0.982 | locus YDL005C, strain med2, hits give low values 0.977 | locus YDL035C, strain GPR1, hits give low values 1.03 | locus YDL040C, strain nat1, hits give low values 0.986 | locus YDL074C, strain BRE1, hits give low values 1.01 | locus YDL101C, strain DUN1, hits give low values 0.994 | locus YDL185W, strain tfp1, hits give low values 0.983 | locus YDL192W, strain arf1, hits give low values 0.998 | locus YDR001C, strain nth1, hits give low values 0.99 | locus YDR069C, strain doa4, hits give low values 0.987 | locus YDR101C, strain arx1, hits give low values 0.976 | locus YDR137W, strain rgp1, hits give low values 1.02 | locus YDR159W, strain sac3, hits give low values 0.961 | locus YDR162C, strain NBP2, hits give low values 1.01 | locus YDR195W, strain ref2 0.981 | locus YDR297W, strain sur2, hits give low values 0.996 | locus YDR318W, strain mcm21, hits give low values 1.01 | locus YDR334W, strain swr1, hits give low values 0.962 | locus YDR335W, strain msn5, hits give low values 0.987 | locus YDR388W, hits give low values 0.993 | locus YDR392W, strain spt3, hits give low values 0.964 | locus YDR502C, strain sam2, hits give low values 0.997 | locus YEL003W, strain gim4, hits give low values 0.976 | locus YEL037C, strain rad23, hits give low values 0.98 | locus YEL061C, strain CIN8 (second series), hits give low values 0.965 | locus YEL061C, strain CIN8, hits give low values 0.997 | locus YER015W, strain faa2, hits give low values 0.992 | locus YER016W, strain bim1, hits give low values 0.989 | locus YER110C, hits give low values 0.979 | locus YER111C, strain swi4, hits give low values 0.964 | locus YER155C, strain BEM2 (second series), hits give low values 0.966 | locus YER155C, strain BEM2, hits give low values 0.982 | locus YER167W, strain BCK2, hits give low values 0.989 | locus YFR010W, strain ubp6, hits give low values 0.958 | locus YGL078C, strain dbp3, hits give low values 0.999 | locus YGL086W, strain mad1, hits give low values 0.983 | locus YGL167C, strain pmr1, hits give low values 0.983 | locus YGL173C, strain kem1, hits give low values 0.972 | locus YGL227W, strain vid30, hits give low values 0.986 | locus YGL240W, strain doc1, hits give low values 0.979 | locus YGL248W, strain PDE1, hits give low values 1.01 | locus YGL253W, strain hxk2, hits give low values 0.968 | locus YGR078C, strain PAC10, hits give low values 1 | locus YGR135W, strain pre9, hits give low values 1.01 | locus YGR252W, strain gcn5, hits give low values 1.08 | locus YHR013C, strain ard1, hits give low values 0.972 | locus YHR027C, strain rpn1, hits give low values 1.01 | locus YHR030C, strain SLT2, hits give low values 0.997 and 0.973 | locus YHR079C, strain IRE1 (second series), hits give low values 0.994 | locus YHR079C, strain IRE1, hits give low values 0.976 | locus YHR094C, strain hxt1, hits give low values 0.979 | locus YHR129C, strain ARP1, hits give low values 1 | locus YHR142W, strain chs7, hits give low values 0.976 | locus YHR200W, strain rpn10, hits give low values 0.993 | locus YIL066C, strain RNR3, hits give low values 0.995 | locus YIL073C, strain SPO22, hits give low values 1.06 | locus YIL125W, strain kgd1, hits give low values 0.991 | locus YIR030C, strain dcg1, hits give low values 0.992 | locus YJL092W, strain hpr5, hits give low values 0.969 | locus YJL095W, strain BCK1 (second series), hits give low values 0.984 | locus YJL095W, strain BCK1, hits give low values 1.05 and 1.04 | locus YJL115W, strain asf1, hits give low values 0.956 | locus YJL129C, strain trk1, hits give low values 0.995 | locus YJL134W, strain LCB3, hits give low values 1 | locus YJL154C, strain vps35, hits give low values 0.981 | locus YJL164C, strain tpk1, hits give low values 1.01 | locus YJL166W, strain qcr8, hits give low values 0.989 | locus YJL168C, strain set2, hits give low values 0.983 | locus YJL187C, strain SWE1 (second series), hits give low values 1.01 | locus YJL187C, strain SWE1, hits give low values 1 | locus YJR043C, strain POL32, hits give low values 1.03
